# In PubChem BioAssay AID2561 (National Center for Advancing Translational Sciences (NCATS), 2010):
# Results filed as inconclusive are left out. Values without a mark were called inactive. The source made the active and inactive calls. The call rests on the fitted dose curve; in most records, active means well fitted inhibition curve with a large enough effect; inconclusive means small, poorly fitted or top-dose-only effect, or effect the other way; inactive means flat fitted curve, though single readings scatter.
# Biological target: Pyruvate kinase (Leishmania mexicana) (UniProt Q27686)
# Assay: Confirmation Assay for Inhibitors of Leishmania Mexicana Pyruvate Kinase (LmPK): for Probe SAR;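 on activity change, negative = inhibition: plate controls were uninhibited enzyme for no effect and no enzyme wells for full effect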
# Settings: purified LmPK, ATP generation, Kinase-Glo luminescence; series mostly up to 57.5 µM; activity change, negative = inhibition: at the top concentration
# From the text: NIH Chemical Genomics Center [NCGC] Malcolm Walkinshaw, Hugh Morgan, Linda Gilmore University of Edinburgh, UK MLPCN Grant: 1 R03 MH085697-01 NCGC Assay Overview: Pyruvate kinase (L. Mexicana) (LmPK) enzyme was supplied as a highly purified (>95% pure) sulphate-free preparation from University of Edinburgh, UK and assayed for its ability to generate ATP from ADP using phosphoenolpyruvate (PEP) as a substrate. ATP generation was detected in a coupled reaction by luciferase-mediated luminescence, an ATP-dependent process. Pyruvate kinase substrates, PEP and ADP, were present in the assay at Km and approximately 10-fold below Km respectively. The enzyme was assayed at an intermediate level of activity to screen for both inhibitors and activators.
# NCGC Assay Protocol Summary: Three uL of enzyme mix (kept on ice) in assay buffer (50 mM Imidazole pH7.2, 50 mM KCl, 7 mM MgCl2, 0.01% Tween 20, 0.05% BSA) containing PEP (0.5 mM final concentration) and LmPK (0.1 nM final concentration) was dispensed into white solid bottom 1,536 well microtiter plates. 23 nL of compound were delivered by a pin tool and 1 uL of ADP mix in assay buffer (r.t; 0.1 mM final ADP concentration) was added. Plates were incubated at room temperature for 1 hour. Two uL of detection mix (Kinase-Glo, Promega; at 4 degree Celsius protected from light) was added and luminescence read by a ViewLux (Perkin Elmer) at 1 second exposure/plate. Data were normalized to the uninhibited and AC100 inhibition (no enzyme). To monitor activation, the first column contained a five-fold concentration of LmPK (0.5 nM).
# Potency means the concentration at half of the fitted maximal effect.
# Pyruvate kinase (Leishmania mexicana), sequence (Q27686 whole entry, looked up): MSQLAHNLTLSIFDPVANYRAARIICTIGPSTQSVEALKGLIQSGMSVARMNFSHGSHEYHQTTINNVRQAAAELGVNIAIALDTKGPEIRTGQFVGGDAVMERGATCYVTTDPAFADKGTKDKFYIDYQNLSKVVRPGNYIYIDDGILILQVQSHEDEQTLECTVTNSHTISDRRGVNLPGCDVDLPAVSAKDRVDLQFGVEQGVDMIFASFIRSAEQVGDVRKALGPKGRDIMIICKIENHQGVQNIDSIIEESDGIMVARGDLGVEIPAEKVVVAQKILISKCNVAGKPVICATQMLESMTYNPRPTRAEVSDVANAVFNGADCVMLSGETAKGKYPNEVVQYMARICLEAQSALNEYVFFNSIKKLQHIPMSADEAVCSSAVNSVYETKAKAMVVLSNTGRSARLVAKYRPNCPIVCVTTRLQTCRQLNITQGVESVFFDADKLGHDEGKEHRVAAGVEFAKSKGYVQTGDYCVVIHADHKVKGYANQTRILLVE
Compound,"activity change, negative = inhibition [%]",Potency
Cc1sc(C)c2c1C(=O)NS2(=O)=O,2.41,–
O=C1c2ccccc2C(=O)N1c1ncccc1O,5.08,–
O=S1(=O)N=C(Oc2ccc(Br)cc2)c2ccccc21,–,2.91 µM (active)
COc1cccc(OC2=NS(=O)(=O)c3ccccc32)c1,7.22,–
O=C1NS(=O)(=O)c2cscc21,2.97,–
Cc1ccc(NS(=O)(=O)c2cc3c(cc2Cl)CCC(=O)N3)cc1C,2.41,–
O=C1CCc2cc(S(=O)(=O)Nc3cccc(F)c3)ccc2N1,10.2,–
O=S(=O)(Nc1ccc(O)c(NS(=O)(=O)c2ccccc2)c1)c1ccccc1,14.9,–
O=C1NS(=O)(=O)c2cc(Cl)ccc21,-0.814,–
Cc1ccc(NS(=O)(=O)c2ccc3c(c2)CCC(=O)N3)cc1,12.6,–
Cc1ccc(NS(=O)(=O)c2cc3c(cc2Br)NC(=O)CO3)cc1C,8.27,–
Cc1ccc2nc(-c3ccc(C)o3)c(Nc3ccc4c(c3)OCO4)n2c1,-10.7,–
Cc1ccc(NS(=O)(=O)c2ccc3c(c2)N(C)CCO3)cc1C,20.5,–
Cc1scc2c1C(=O)NS2(=O)=O,1.67,–
O=C1c2ccccc2C(=O)N1C1CCCCC1,5.07,–
O=C1c2ccccc2C(=O)N1c1ccc2ncccc2c1,6.91,–
Cc1ccccc1OC1=NS(=O)(=O)c2ccccc21,–,4.43 µM (active)
COc1cccc2ccc(C3C(=O)c4ccccc4C3=O)nc12,-3.4,–
Cc1ccc(NS(=O)(=O)c2cc3c(cc2/C=C/c2ccccc2)NC(=O)CO3)cc1C,11,–
Cc1ccc2nc(-c3ccc(C)o3)c(Nc3ccccc3)n2c1,-1.71,–

Compound,"activity change, negative = inhibition [%]",Potency
O=S1(=O)N=C(Oc2ccccc2-c2ccccc2)c2ccccc21,–,3.66 µM (active)
COc1ccc(-c2nc3ccccn3c2Nc2ccccc2C)cc1,7.87,–
O=C1CCc2cc(S(=O)(=O)Nc3ccncc3)ccc2N1,-1.99,–
Cc1ccc(NS(=O)(=O)c2cc3c(cc2N2CCCCC2)NC(=O)CC3)cc1C,10.8,–
CSc1cc2c(s1)c1cnn(Cc3cccc(O)c3)c(=O)c1n2C,19.9,–
Cc1ccc(Nc2c(-c3ccc(C)s3)nc3ccccn23)cc1,-1.99,–
Cc1ccc(C)c(SC2=NS(=O)(=O)c3ccccc32)c1,–,4.11 µM (active)
O=C1c2ccccc2C(=O)C1c1nccc2ccccc12,–,18.3 µM (active)
Nc1ccc2c(c1)S(=O)(=O)NC2=O,-1.4,–
Cc1cc(C)c2ccc(C3C(=O)c4ccc(O)cc4C3=O)nc2c1 (stereo not given),-13.6,–
Cc1ccc(NS(=O)(=O)c2ccc3c(c2)NC(=O)CO3)cc1C,18.8,–
CC(C)(C)c1ccc(SC2=NS(=O)(=O)c3ccccc32)cc1,–,3.26 µM (active)
Nc1ccc2c(c1)C(=O)NS2(=O)=O,2.28,–
Cc1ccc2nc(-c3cccs3)c(Nc3ccccc3)n2c1,-3.68,–
Cc1ccc(C)c(SC2=NS(=O)(=O)c3cc(C(=O)NCc4ccccc4)ccc32)c1,–,5.8 µM (active)
Cc1ccc(-c2nc3cccc(C)n3c2Nc2ccc(F)cc2)o1,7.79,–
COC(=O)c1ccccc1S(=O)(=O)Nc1cc(=O)c2ccccc2[nH]1,0.72,–
O=C1c2ccccc2C(=O)N1Cc1ccncc1,-15.4,–
Cc1ccc(N2C(=O)c3ccccc3C2=O)c(C)c1,8.62,–
COc1ccc(NS(=O)(=O)c2ccc3c(c2)CCC(=O)N3)cc1,8.64,–
